Our source for the INHIBITION values is ChEMBL document CHEMBL4513216, “Probing the Open Global Health Chemical Diversity Library for Multistage-Active Starting Points for Next-Generation Antimalarials” (ACS Infect Dis, 2020).

Structures are written as SMILES. Among all 65,000 compounds or so, about 2,100 (3.2%) showed an effect of 50% or more. The median lay at about -52%. Only a selection was taken, and strong results are over-represented in it overall.

The test has as its system Plasmodium falciparum. Nature of the test: Screen against P. falciparum Asexual Blood Stage (ABS), at 5uM. The class given is functional, Dd2. The conditions noted are these: tested at 5 uM.
Take `COCCN1CC[C@@H](OC)[C@@H]1Cc1ccccc1`: the INHIBITION is 1.53%.
The figure for `Cc1ccc2cccc(S(=O)(=O)N(C)C3CCCN(C)C3)c2n1` (stereo not drawn) is 33.8%; for `CN(C(=O)CSc1ncc[nH]1)C1CC1` it is -11.8%; for `COc1ccc(C(O)CN2CC(n3cc(C)cn3)C2)cc1` (stereo not drawn) it is 22%.
Under `Cc1cc(C(=O)NCCN2CCCC(C)C2)nn1C` (stereo not drawn) stands -67.5%.
Under `CCC[C@H]1CN(Cc2cc(C#N)n(C)c2C)C[C@@H]1N(C)C` stands 20.2%.
For the molecule `CN(Cc1nnc(C2CC2)n1C)S(=O)(=O)c1ccccc1C#N`, the INHIBITION was -108%.
The figure for `CN(C)CCNC(=O)CCC1CCN(C(=O)c2ccc(Cl)cc2O)CC1` is -57.2%.
The figure for `COCCO[C@@H]1CCN(Cc2csc(C)n2)[C@H]1Cc1ccccc1` is 65.8%; for `CN1CCN(C2CCN(Cc3nnc(C(C)(C)C)o3)CC2)C1=O` it is -117%; for `CNC(=O)c1ccc(CNc2ccncc2Cl)cc1` it is -24.6%.
Under `O=C(c1ccncc1F)N1Cc2nc(CN3CCCCC3)oc2C1` stands -21.6%; under `N#Cc1cc(C#N)c(SCCC(=O)Nc2ccc(F)cc2)nc1N`, 13.7%.
Consider `O=C(NCCNC(=O)c1ccc(Br)cc1)c1ccc(O)cc1`, for which the INHIBITION was 30.3%.
The figure for `COc1cc(N2C[C@@H]3COC[C@]3(COc3ncccc3F)C2)ncn1` is -25.8%; for `CN1CCCC(c2nccnc2-c2cccc(Cl)c2)C1` (stereo not drawn) it is 45.1%.
The figure for `c1ccc(SCCN2CCCC(Cn3ccnc3)C2)cc1` (stereo not drawn) is -1.54%; for `Cc1cc(C)c(Cn2cncn2)cc1CN1CCC(CN)C1` (stereo not drawn) it is 69%.
Under `Cc1cc(Br)ccc1C(=O)NCCN1CCCCCC1` stands 30.2%; under `Cc1cccc2c1OCCC2NCc1c(C)nn(C)c1N(C)C` (stereo not drawn), 0.635%.
With `COCCN(Cc1cccs1)c1nc(CCN)nc2ccccc12`, the INHIBITION amounted to 62.2%.
Under `CCn1c(=NC(=O)CSCC(=O)Nc2nccs2)sc2ccccc21` stands 32.3%.
The figure for `CCC(NCc1ccccc1)c1ccccc1OCC(=O)NC` (stereo not drawn) is 65.6%; for `CN(CC1CCCCO1)c1nc(-c2cccnc2)nc2c1CCNC2` (stereo not drawn) it is -14.1%; for `Cc1cnn(CCNCC(O)COc2ccc(C#N)cc2)c1` (stereo not drawn) it is -106%.
The figure for `CC(O)CN1CCN(Cc2csc(-c3ncccn3)n2)CC1` (stereo not drawn) is -107%; for `CN(C)C1CC2(CCN(C(=O)NC3CC3)CC2)c2ccccc21` (stereo not drawn) it is -42.2%; for `CNS(=O)(=O)c1cccc(C(C)NCc2ccc(F)c(F)c2)c1` (stereo not drawn) it is 11.1%.
With `Cc1cc(C)c2nc(C)c(C(=O)N3CCC(CCN(C)C)CC3)cc2c1`, the INHIBITION is -87.5%.
The figure for `COc1ccc(-c2nc(CCNC(=O)NC3CCC(O)CC3)co2)cc1` (stereo not drawn) is -13.7%; for `CN(C)CCn1ccnc1C1CCCN(c2cc(N)ncn2)C1` (stereo not drawn) it is -52.8%.
The figure for `Cc1nccn1CCC1CCCCN1Cc1cnc(N(C)C)nc1` (stereo not drawn) is 4.12%.
For the molecule `O[C@H]1CC[C@@H](Cc2cc(-c3ccc(F)cc3)on2)O[C@@H]1CNCC1CC1`, the INHIBITION is 63.5%.
The figure for `CN(C)CC(Nc1nc(N)nc2c1CCNCC2)c1ccccc1` (stereo not drawn) is -104%; for `COCC(=O)N1CCC2(CCCN(Cc3cc(OC)ccc3F)C2)C1` (stereo not drawn) it is -70%.
On to `COc1ccccc1CNC(Cc1cccs1)c1nc(C)cs1` (stereo not drawn), for which the INHIBITION is -11.1%.
Take `OC[C@H]1CN(Cc2c(Cl)cccc2Cl)C[C@H]1CN1CCCCC1`: the INHIBITION was found to be 50.8%.
Under `CC(C)(CN1C[C@H](Nc2ncccn2)[C@@H](C2CC2)C1)N1CCOCC1` stands 50.5%.
The figure for `CNS(=O)(=O)c1cccc(C(C)NCc2ccc(C)o2)c1` (stereo not drawn) is 23.3%; for `CN(C)C(C(=O)NCc1cc(C(C)(C)C)n[nH]1)c1ccc(F)cc1` (stereo not drawn) it is -1.64%; for `Cn1cc(CNC2CCC(O)CC2)c(-c2cc3ccccc3o2)n1` (stereo not drawn) it is -29%.
Under `Cc1nc(CN2CCCC(N(C)Cc3c(C)noc3C)C2)no1` (stereo not drawn) stands 58.6%; under `O=C(NCC1CCCCC1)NC1CCCc2c1cnn2CCO` (stereo not drawn), -133%.
Turning to `Cc1cc(C)n(CC(C)Nc2nc(C)nc3c2CCNC3)n1` (stereo not drawn), the INHIBITION is listed as 2.63%.
The figure for `Cc1ccccc1-c1cncc(C2CCN(C)CC2)n1` is -69.9%; for `Fc1ccc(C(NCc2nnc(-c3ccco3)o2)C2CCC2)cc1` (stereo not drawn) it is -32.2%; for `Cc1nc2ccccc2nc1CN1CCCC1Cn1cccn1` (stereo not drawn) it is 69.3%.
On to `CC1(C)CC(N(Cc2ccncc2)Cc2cccnc2)CC(C)(C)N1`, for which the INHIBITION is listed as 25.7%.
In the case of `Cc1cc(CNC(=O)NC(C)(CO)C2CC2)c(C)s1` (stereo not drawn), the INHIBITION is recorded as -55.5%.
Under `COc1cccc(CN2CCCCCC2c2cccs2)c1OC` (stereo not drawn) stands -70.3%; under `CCCn1cc(CNCC(c2ccc(C)s2)N2CCOCC2)cn1` (stereo not drawn), 56.8%.
Under `Cn1ccc(CN2CCCC23CCN(Cc2ccccc2F)CC3)n1` stands 0.737%; under `CCc1nc(CN2CCCC(N(C)CCc3cccs3)C2)no1` (stereo not drawn), 12.3%.
